# Laboratory results published in PubChem BioAssay.
# The source made the active and inactive calls. Unless noted, how the calls were made is not given here.
# Tests used:
# [1] = compounds binding Alexa647 anti-His antibody – biochemical, small-molecule microarray, 635 nm fluorescence, artefact control for SMM control protein annotation, primary screen (AID 1128); settings: higher = more signal;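 further: score merges feature fluorescence with signal-to-noise for each printed compound spot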
# [2] = system: Human papillomavirus type 1a E7 protein (residues 1-88); experiment: HPV1a E7 small-molecule binders, primary screen, biochemical, small-molecule microarray, residues 1-88, 635 nm (AID 1129); settings: small-molecule microarray binding, fluorescence 635 nm; higher = more signal
# [3] = target: Focal adhesion kinase 1 (Homo sapiens) (UniProt Q05397); experiment: PTK2 protein binding on printed compound slides – biochemical, small-molecule microarray, 635/667 nm fluorescence, BSA, DTT, primary screen (AID 1130); settings: 635 nm fluorescence, higher = more signal;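 further: composite of spot emission at 667 nm and signal to noise over triplicate slides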
# Focal adhesion kinase 1 (Homo sapiens), sequence (Q05397 whole entry, looked up): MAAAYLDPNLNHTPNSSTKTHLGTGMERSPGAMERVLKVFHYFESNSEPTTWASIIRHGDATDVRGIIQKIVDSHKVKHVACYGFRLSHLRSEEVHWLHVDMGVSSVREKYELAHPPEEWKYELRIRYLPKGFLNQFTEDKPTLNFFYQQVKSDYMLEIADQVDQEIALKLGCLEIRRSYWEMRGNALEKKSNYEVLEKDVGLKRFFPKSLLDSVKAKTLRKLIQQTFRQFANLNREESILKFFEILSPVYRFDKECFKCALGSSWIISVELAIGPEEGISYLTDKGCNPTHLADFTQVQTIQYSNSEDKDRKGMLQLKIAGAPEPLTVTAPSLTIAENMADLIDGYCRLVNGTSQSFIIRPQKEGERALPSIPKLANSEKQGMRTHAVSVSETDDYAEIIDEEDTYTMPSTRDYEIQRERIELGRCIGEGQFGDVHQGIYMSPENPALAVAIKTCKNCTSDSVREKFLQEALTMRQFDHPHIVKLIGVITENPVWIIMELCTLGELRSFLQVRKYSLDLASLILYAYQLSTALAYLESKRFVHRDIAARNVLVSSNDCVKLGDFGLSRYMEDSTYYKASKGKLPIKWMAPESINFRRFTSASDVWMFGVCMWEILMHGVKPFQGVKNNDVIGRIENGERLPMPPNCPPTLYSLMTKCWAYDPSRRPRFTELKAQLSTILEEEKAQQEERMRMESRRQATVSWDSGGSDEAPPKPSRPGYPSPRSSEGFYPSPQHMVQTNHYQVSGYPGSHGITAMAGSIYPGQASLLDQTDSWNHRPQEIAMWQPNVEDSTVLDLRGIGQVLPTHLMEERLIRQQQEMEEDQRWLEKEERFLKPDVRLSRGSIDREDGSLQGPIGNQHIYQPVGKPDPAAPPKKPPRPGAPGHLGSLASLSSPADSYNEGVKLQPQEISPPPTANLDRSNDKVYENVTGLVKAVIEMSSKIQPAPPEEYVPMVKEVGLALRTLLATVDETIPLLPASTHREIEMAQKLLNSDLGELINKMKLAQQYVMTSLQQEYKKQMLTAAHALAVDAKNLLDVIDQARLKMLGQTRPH
# [4] = system: Fibrinogen (Alexa647-labelled); experiment: Alexa647-fibrinogen binding to printed small molecules – biochemical, small-molecule microarray, 635/667 nm fluorescence, artefact control for SMM control-protein annotation, profiling panel (AID 1131); settings: fibrinogen-A647 binding fluorescence, higher = more signal;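 further: z-score merges 667 nm fluorescence with per-spot signal-to-noise over triplicate slides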
# [5] = target: Follistatin (Homo sapiens) (UniProt P19883); experiment: FST protein binding to printed compounds – biochemical, small-molecule microarray, 635/667 nm fluorescence, primary screen (AID 1132); settings: 635 nm fluorescence, higher = more signal
# Follistatin (Homo sapiens), sequence (P19883 whole entry, looked up): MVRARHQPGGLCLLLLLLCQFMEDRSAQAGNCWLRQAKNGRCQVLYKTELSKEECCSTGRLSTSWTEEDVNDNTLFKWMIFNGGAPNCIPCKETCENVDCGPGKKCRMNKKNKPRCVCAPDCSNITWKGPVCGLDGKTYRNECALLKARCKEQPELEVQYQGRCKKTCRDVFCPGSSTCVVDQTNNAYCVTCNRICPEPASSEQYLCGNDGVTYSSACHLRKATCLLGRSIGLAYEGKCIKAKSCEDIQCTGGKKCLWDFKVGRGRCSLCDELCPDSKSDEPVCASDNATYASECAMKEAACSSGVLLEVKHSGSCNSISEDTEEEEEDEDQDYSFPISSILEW
# [6] = target: Fibroblast growth factor 2 (Homo sapiens) (UniProt P09038); experiment: basic fibroblast growth factor binding to printed compounds – biochemical, small-molecule microarray, 635/667 nm fluorescence, primary screen (AID 1133); settings: FGF2, fluorescence 635/667, higher = more signal
# Fibroblast growth factor 2 (Homo sapiens), sequence (P09038 whole entry, looked up): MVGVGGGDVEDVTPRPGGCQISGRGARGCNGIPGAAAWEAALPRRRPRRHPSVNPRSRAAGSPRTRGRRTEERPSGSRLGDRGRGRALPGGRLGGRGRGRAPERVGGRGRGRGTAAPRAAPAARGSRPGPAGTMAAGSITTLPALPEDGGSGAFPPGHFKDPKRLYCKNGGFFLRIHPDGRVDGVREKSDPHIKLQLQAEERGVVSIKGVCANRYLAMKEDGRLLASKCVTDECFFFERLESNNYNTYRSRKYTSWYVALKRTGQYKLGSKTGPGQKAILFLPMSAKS
# [7] = JC-1 mitochondrial potential readout, lung cancer cells – cell-based, A549, JC-1 fluorescence, basal, 24 h, 100 nL, profiling panel (AID 1138); settings: higher = more signal;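 further: A549 lung adenocarcinoma cells under basal conditions with no added stimulus; test concentration not given here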
# Lefty1 = Lefty1 protein binding to printed compounds – biochemical, small-molecule microarray, 635/667 nm fluorescence, primary screen (AID 1139); settings: fluorescence 635/667, higher = more signal
# [8] = system: wheat germ agglutinin (Triticum aestivum), Alexa647-labelled; experiment: Alexa647-WGA lectin binding to printed small molecules – biochemical, small-molecule microarray, 635/667 nm fluorescence, artefact control for SMM control-protein annotation, profiling panel (AID 1140); settings: WGA-A647 binding, 635 nm fluorescence, higher = more signal;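 further: score merges 667 nm feature emission with signal to noise over triplicate slides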
# [9] = target: Luciferin 4-monooxygenase (Photinus pyralis) (UniProt P08659); experiment: inhibition of purified Photinus pyralis luciferase – biochemical, luminescence, purified enzyme, 2006 set, primary screen (AID 1141); settings: purified firefly luciferase, SteadyGlo luminescence, 30 min; higher = more signal, called active from +8 up or from −8 down;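 further: cell-free assay with purified firefly luciferase at 100 ng per well in PBS; test concentration not given here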
# Luciferin 4-monooxygenase (Photinus pyralis), sequence (P08659 whole entry, looked up): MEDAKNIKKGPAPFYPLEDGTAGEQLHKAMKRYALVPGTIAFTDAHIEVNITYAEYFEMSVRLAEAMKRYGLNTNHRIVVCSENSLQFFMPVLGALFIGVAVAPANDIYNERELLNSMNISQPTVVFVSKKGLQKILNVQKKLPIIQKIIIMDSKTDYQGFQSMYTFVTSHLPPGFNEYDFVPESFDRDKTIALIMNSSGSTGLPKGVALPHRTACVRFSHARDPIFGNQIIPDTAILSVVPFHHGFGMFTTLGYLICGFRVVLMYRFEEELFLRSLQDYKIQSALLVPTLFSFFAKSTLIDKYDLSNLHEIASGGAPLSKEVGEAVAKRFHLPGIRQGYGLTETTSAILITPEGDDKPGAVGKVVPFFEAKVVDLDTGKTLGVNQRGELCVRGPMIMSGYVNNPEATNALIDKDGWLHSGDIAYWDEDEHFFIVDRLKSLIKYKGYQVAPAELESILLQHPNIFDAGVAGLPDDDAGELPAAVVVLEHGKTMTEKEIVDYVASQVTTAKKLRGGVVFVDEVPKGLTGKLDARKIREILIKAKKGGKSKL
# [10] = system: Wnt5a (protein binding on small-molecule microarray); experiment: small molecules binding Wnt5a protein – biophysical, small-molecule microarray, 635/667 nm fluorescence, primary screen (AID 1142); settings: 635 nm fluorescence, higher = more signal;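 further: fluorescence read at 667 nm with signal to noise per printed feature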
# [11] = ATP-based viability of Huh7 replicon cells – cell-based, CellTiter-Glo luminescence, basal, 48 h, cytotoxicity control for HCV replication inhibitor project, primary screen (AID 1143); settings: higher = more signal, called active from +8 up or from −8 down;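 further: Huh7 hepatoma cells carrying a hepatitis C replication reporter with no stimulus; test concentration not given here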
# [12] = Pseudomonas biofilm growth suppression – PAO1 strain, BacTiter-Glo luminescence, LB-PBS, primary screen (AID 1144); settings: P. aeruginosa PAO1 biofilm, 12 h, higher = more signal
# [13] = basal CRE-LacZ reporter activity in PC12 – cell-based, unstimulated, primary screen (AID 1145); settings: no forskolin, luminescence, 4.5 h, higher = more signal, called active from +8 up or from −8 down
# [14] = forskolin-driven CRE-LacZ activity in PC12 – cell-based, CRE-LacZ reporter, forskolin-stimulated, primary screen (AID 1146); settings: luminescence, 4.5 h, higher = more signal, called active from +8 up or from −8 down;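 further: PC12 cells with 6xCRE LacZ reporter stimulated by forskolin 10 µM; beta-galactosidase reporter signal reflecting CREB driven transcription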
# [15] = target: Streptavidin (Streptomyces avidinii) (UniProt P22629); experiment: compounds binding control protein streptavidin – biophysical, small-molecule microarray, 635/667 nm fluorescence, artefact control for SMM compound annotation, primary screen (AID 1147); settings: higher = more signal;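 further: signal reflects streptavidin binding to arrayed compounds as a control protein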
# Streptavidin (Streptomyces avidinii), sequence (P22629 whole entry, looked up): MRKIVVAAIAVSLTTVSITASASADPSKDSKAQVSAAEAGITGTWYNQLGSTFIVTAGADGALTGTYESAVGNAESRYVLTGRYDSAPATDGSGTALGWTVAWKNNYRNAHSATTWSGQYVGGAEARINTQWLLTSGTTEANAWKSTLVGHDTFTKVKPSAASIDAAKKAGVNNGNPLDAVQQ
# [16] = probe aInhba binding on compound microarray – biochemical, small-molecule microarray, 635/667 nm fluorescence, primary screen (AID 1148); settings: higher = more signal;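 further: score merges 667nm spot fluorescence with signal-to-noise for antibody binding to printed compounds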
# Torsin-1A (Homo sapiens) [17] = target: Torsin-1A (Homo sapiens) (UniProt O14656); experiment: TOR1A wild-type binding on microarray – cell lysate, small-molecule microarray, lysate, 635/667 nm, primary screen (AID 1149); settings: COS7 hTOR1A-WT lysate, 635 nm fluorescence, higher = more signal
# Torsin-1A (Homo sapiens), sequence (O14656 whole entry, looked up): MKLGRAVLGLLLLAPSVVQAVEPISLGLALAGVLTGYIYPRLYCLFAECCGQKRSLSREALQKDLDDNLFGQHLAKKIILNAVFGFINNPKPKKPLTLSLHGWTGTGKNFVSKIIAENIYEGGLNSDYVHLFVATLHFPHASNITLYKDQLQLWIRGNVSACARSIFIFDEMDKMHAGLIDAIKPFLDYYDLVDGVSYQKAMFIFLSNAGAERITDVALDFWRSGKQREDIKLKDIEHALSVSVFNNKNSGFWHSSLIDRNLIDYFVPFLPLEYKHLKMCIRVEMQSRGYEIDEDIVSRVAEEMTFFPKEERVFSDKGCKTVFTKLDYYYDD
# Torsin-1A (Homo sapiens) [18] = target: Torsin-1A (Homo sapiens) (UniProt O14656); experiment: torsin A mutant lysate binding on microarrays – cell lysate, small-molecule microarray, COS7 lysate, 635/667 nm fluorescence, primary screen (AID 1150); settings: COS7 hTOR1A mutant lysate, 635 nm fluorescence, higher = more signal;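 further: score pools 667 nm emission and signal to noise measuring lysate protein binding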
# [19] = system: Sonic hedgehog protein (Shh); experiment: Sonic hedgehog microarray binding compounds – biochemical, small-molecule microarray, 635/667 nm fluorescence, primary screen (AID 1151); settings: 635 nm fluorescence, higher = more signal;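 further: Shh protein binding to compounds spotted on small-molecule microarray slides; score combines spot fluorescence intensity with signal-to-noise across triplicate slides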
smiles,measurement,setting,value
[N-]=[N+]=NCc1ccccc1[C@H]1OC(c2ccc(OCCCO)cc2)=N[C@@]1(CCS(=O)(=O)c1ccccc1)C(=O)N1CCCCC1,composite z-score,[1],2.98
same,composite z-score,[2],1.23
same,composite z-score,[3],1.12
same,composite z-score,[4],1.02
same,composite z-score,[5],1.1
same,composite z-score,[6],0.227
same,z-score,[7],-1.16
same,composite z-score,Lefty1,0.53
same,composite z-score,[8],1.44
same,z-score,[9],-0.844 (inactive)
same,composite z-score,[10],0.526
same,z-score,[11],-1.56 (inactive)
same,z-score,[12],-0.705 (inactive)
same,z-score,[13],0.0219 (inactive)
same,z-score,[14],-0.709 (inactive)
same,composite z-score,[15],1.72
same,composite z-score,[16],0.211
same,composite z-score,Torsin-1A (Homo sapiens) [17],0.827
same,composite z-score,Torsin-1A (Homo sapiens) [18],1.28
same,composite z-score,[19],0.155
COc1ccc([Si](C)(C)[C@@H]2[C@@H](CC(=O)N(CCO)Cc3ccccc3)O[C@]3(C(=O)N(Cc4cccc(N5CCOC5=O)c4)c4ccccc43)[C@H]2C)cc1,composite z-score,[1],1.78
same,composite z-score,[2],1.13
same,composite z-score,[3],0.139
same,composite z-score,[4],0.732
same,composite z-score,[5],0.583
same,composite z-score,[6],0.393
same,z-score,[7],-0.154
same,composite z-score,Lefty1,0.899
same,composite z-score,[8],0.717
same,z-score,[9],0.229 (inactive)
same,composite z-score,[10],-0.129
same,z-score,[11],-5.47 (inactive)
same,z-score,[12],-0.122 (inactive)
same,z-score,[13],0.748 (inactive)
same,z-score,[14],-0.62 (inactive)
same,composite z-score,[15],-0.121
same,composite z-score,[16],-0.176
same,composite z-score,Torsin-1A (Homo sapiens) [17],0.787
same,composite z-score,Torsin-1A (Homo sapiens) [18],0.347
same,composite z-score,[19],1.52
CC(C)C[C@@H]1NC(=O)[C@@H]2C[C@H](C(=O)NCCCCN(C)C)[C@H](c3cccc(OCCO)c3)N2C1=O,composite z-score,[1],-0.421
same,composite z-score,[2],-0.46
same,composite z-score,[3],0.392
same,composite z-score,[4],-1.81
same,composite z-score,[5],0.787
same,composite z-score,[6],0.549
same,z-score,[7],-0.57
same,composite z-score,Lefty1,0.24
same,composite z-score,[8],0.779
same,z-score,[9],0.857 (inactive)
same,composite z-score,[10],-0.179
same,z-score,[11],-0.193 (inactive)
same,z-score,[12],-1.25 (inactive)
same,z-score,[13],-0.817 (inactive)
same,z-score,[14],0.645 (inactive)
same,composite z-score,[15],-0.911
same,composite z-score,[16],0.0108
same,composite z-score,Torsin-1A (Homo sapiens) [17],0.352
same,composite z-score,Torsin-1A (Homo sapiens) [18],0.718
same,composite z-score,[19],1.24
CCCC[C@@H]1C[C@H]1[C@@H](NC(=O)c1cccs1)c1ccc(C(F)(F)F)cc1,composite z-score,[1],0.904
same,composite z-score,[2],-0.654
same,composite z-score,[3],-0.0276
same,composite z-score,[4],-0.364
same,composite z-score,[5],0.301
same,composite z-score,[6],-0.38
same,z-score,[7],0.503
same,composite z-score,Lefty1,0.222
same,composite z-score,[8],-0.945
same,z-score,[9],1.2 (inactive)
same,composite z-score,[10],-0.553
same,z-score,[11],-0.368 (inactive)
same,z-score,[12],0.195 (inactive)
same,z-score,[13],0.962 (inactive)
same,z-score,[14],1.57 (inactive)
same,composite z-score,[15],0.189
same,composite z-score,[16],-0.147
same,composite z-score,Torsin-1A (Homo sapiens) [17],-0.848
same,composite z-score,Torsin-1A (Homo sapiens) [18],-0.589
same,composite z-score,[19],0.652
COC(=O)[C@@]1(Cc2ccc(OC)cc2)[C@H]2c3cc(C(=O)N(C)C)n(CCO)c3C[C@H]2CN1C(=O)c1ccccc1,composite z-score,[1],0.214
same,composite z-score,[2],0.498
same,composite z-score,[3],1.45
same,composite z-score,[4],0.662
same,composite z-score,[5],-0.603
same,composite z-score,[6],-0.545
same,z-score,[7],0.782
same,composite z-score,Lefty1,-1.19
same,composite z-score,[8],0.946
same,z-score,[9],2.04 (inactive)
same,composite z-score,[10],0.29
same,z-score,[11],-0.0015 (inactive)
same,z-score,[12],0.371 (inactive)
same,z-score,[13],-0.182 (inactive)
same,z-score,[14],1.23 (inactive)
same,composite z-score,[15],1.61
same,composite z-score,[16],0.488
same,composite z-score,Torsin-1A (Homo sapiens) [17],0.145
same,composite z-score,Torsin-1A (Homo sapiens) [18],1.16
same,composite z-score,[19],-0.544
O=C1O[C@H](c2ccccc2)[C@H](c2ccccc2)N2[C@H]1[C@@H](C(=O)N1CCN(c3ncccn3)CC1)[C@]1(C(=O)Nc3ccc(C#CC4(O)CCCCCC4)cc31)[C@H]2c1ccc(OCCO)cc1,composite z-score,[1],1.14
same,composite z-score,[2],1.23
same,composite z-score,[3],1.03
same,composite z-score,[4],0.966
same,composite z-score,[5],1.27
same,composite z-score,[6],1.48
same,z-score,[7],-1.46
same,composite z-score,Lefty1,1.38
same,composite z-score,[8],1.03
same,z-score,[9],-1.2 (inactive)
same,composite z-score,[10],1.4
same,z-score,[11],-0.69 (inactive)
same,z-score,[12],-1.09 (inactive)
same,z-score,[13],-0.698 (inactive)
same,z-score,[14],-0.509 (inactive)
same,composite z-score,[15],2.76
same,composite z-score,[16],1.05
same,composite z-score,Torsin-1A (Homo sapiens) [17],0.801
same,composite z-score,Torsin-1A (Homo sapiens) [18],1.74
same,composite z-score,[19],2.02
C[C@H]1NC(=O)[C@@]23C(=O)N[C@@H](Cc4ccccc4)C2[C@H](C)[C@@]2(C)O[C@H]2C3/C=C/C/C=C\CNC(=O)[C@H](Cc2ccccc2)NC1=O (stereo not given in full),composite z-score,[1],0.624
same,composite z-score,[2],-0.0861
same,composite z-score,[3],-0.219
same,composite z-score,[4],0.617
same,composite z-score,[5],0.884
same,composite z-score,[6],0.811
same,z-score,[7],-0.0755
same,composite z-score,Lefty1,0.942
same,composite z-score,[8],0.404
same,z-score,[9],-0.203 (inactive)
same,composite z-score,[10],0.0319
same,z-score,[11],-0.945 (inactive)
same,z-score,[12],-0.773 (inactive)
same,z-score,[13],-0.508 (inactive)
same,z-score,[14],-0.0421 (inactive)
same,composite z-score,[15],-0.178
same,composite z-score,[16],-0.0963
same,composite z-score,Torsin-1A (Homo sapiens) [17],-0.2
same,composite z-score,Torsin-1A (Homo sapiens) [18],0.113
same,composite z-score,[19],1.63
Cc1ccc(S[C@]2(C(=O)O)CC(=O)N(Cc3cc(C(F)(F)F)cc(C(F)(F)F)c3)[C@@H]2c2ccc(CO)cc2)cc1,composite z-score,[1],-1.45
same,composite z-score,[2],-0.889
same,composite z-score,[3],-0.194
same,composite z-score,[4],-0.84
same,composite z-score,[5],-1.22
same,composite z-score,[6],-0.897
same,z-score,[7],-0.389
same,composite z-score,Lefty1,-1.66
same,composite z-score,[8],-1.31
same,z-score,[9],-0.0278 (inactive)
same,composite z-score,[10],-0.256
same,z-score,[11],0.0756 (inactive)
same,z-score,[12],-0.00769 (inactive)
same,z-score,[13],0.621 (inactive)
same,z-score,[14],0.573 (inactive)
same,composite z-score,[15],-0.882
same,composite z-score,[16],-0.128
same,composite z-score,Torsin-1A (Homo sapiens) [17],-0.272
same,composite z-score,Torsin-1A (Homo sapiens) [18],-0.62
same,composite z-score,[19],-1.26
COc1ccc([Si](C)(C)[C@@H]2[C@@H](CC(=O)N3Cc4ccccc4C[C@H]3CO)O[C@]3(C(=O)N(Cc4cccc(N5C(=O)c6cccc7cccc5c67)c4)c4ccccc43)[C@H]2C)cc1,composite z-score,[1],0.846
same,composite z-score,[2],0.956
same,composite z-score,[3],0.434
same,composite z-score,[4],0.883
same,composite z-score,[5],1.35
same,composite z-score,[6],1.62
same,z-score,[7],0.129
same,composite z-score,Lefty1,0.937
same,composite z-score,[8],0.423
same,z-score,[9],-0.347 (inactive)
same,composite z-score,[10],0.51
same,z-score,[11],-4.1 (inactive)
same,z-score,[12],-0.194 (inactive)
same,z-score,[13],0.861 (inactive)
same,z-score,[14],0.838 (inactive)
same,composite z-score,[15],0.211
same,composite z-score,[16],0.0091
same,composite z-score,Torsin-1A (Homo sapiens) [17],0.786
same,composite z-score,Torsin-1A (Homo sapiens) [18],0.535
same,composite z-score,[19],1.19
